Experimental data: PubChem BioAssay (Tox21)
Records with an inconclusive call do not appear. Where a call stands in place of a potency, no number is given. Values without a mark were called inactive. Active and inactive are the calls of the source. Calls come from the whole dose curve.

Molecular target: D(2) dopamine receptor (Homo sapiens) (UniProt P14416)
Assay: Dopamine D2 receptor (DRD2) small molecule agonists, cell-based qHTS assay (AID 1963594); note: nearly all actives have a fitted effect of over 35% in size
Details: HEK293-DRD2 cAMP HTRF, agonist mode, 30 min; series mostly up to 92.4 µM
Text: National Center for Advancing Translational Sciences [NCATS]
Division of Preclinical Innovation [DPI]
U.S. Environmental Protection Agency [EPA]
National Institutes of Environmental Health Sciences [NIEHS]
National Toxicology Program [NTP]
U.S. Food and Drug Administration [FDA]
DRD2 is the D2 subtype of the dopamine receptor, which is coupled to Gi subtype of G protein-coupled receptor. This G protein-coupled receptor inhibits adenylyl cyclase activity. The DRD2-HEK293 cell line stably expressing D2 dopamine receptor can be used for screening agonists and antagonists of interactions between D2 and its ligands. The Hek293-DRD2 cAMP assay is based on HTRF technology. It measures changes of cAMP accumulation in response to Gi coupled GPCR activation or inhibition.
Tox21 Assay Protocol Summary:
DRD2-Hek293 cells were dispensed at 600 cells/3uL/well in 1536-well white plates using a Multidrop Dispenser. After the assay plates were incubated at a 37 C/5% CO2 incubator for 24 h, 1 uL of Ro20-1724 at final concentration of 0.1 mM was transferred to the assay plate by a Flying Reagent Dispenser. Following Ro20-1724 addition, 23 nL of compound dissolved in DMSO, positive controls or DMSO only was added to the assay plates via Wako pintool station. The assay plates were incubated at room temperature for 10 min. Next, 1 uL of NKH477 at 200nM was added into the plates. After the assay plates were incubated at room temperature for an additional 30 min, 2.5 ul/well of cAMP-d2 and 2.5 ul/well of anti-cAMP-cryptate were added respectively into the assay plates using a Flying Reagent Dispenser. The plates were incubated at room temperature for 1 h. The fluorescence intensity in the plates was measured at 340 nm excitation and 665 & 620 nm emission by an Envision plate reader.
Potency is the fitted concentration of half-maximal effect.

Chain of D(2) dopamine receptor (Homo sapiens) (P14416 whole entry, looked up): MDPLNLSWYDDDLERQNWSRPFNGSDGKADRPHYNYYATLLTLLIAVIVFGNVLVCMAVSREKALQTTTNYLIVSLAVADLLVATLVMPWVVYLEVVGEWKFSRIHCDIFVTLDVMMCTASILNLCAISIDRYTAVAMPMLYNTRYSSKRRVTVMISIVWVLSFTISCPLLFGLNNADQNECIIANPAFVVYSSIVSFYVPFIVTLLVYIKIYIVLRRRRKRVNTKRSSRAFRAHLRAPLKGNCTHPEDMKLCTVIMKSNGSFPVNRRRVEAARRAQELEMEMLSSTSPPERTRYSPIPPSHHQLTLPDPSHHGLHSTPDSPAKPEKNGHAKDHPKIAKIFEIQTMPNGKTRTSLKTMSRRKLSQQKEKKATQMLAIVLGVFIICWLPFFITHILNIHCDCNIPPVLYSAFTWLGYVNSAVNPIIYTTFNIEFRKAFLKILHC

Structure (SMILES) | Potency | activation
CC1(COc2ccc(CC3SC(=O)NC3=O)cc2)CCCCC1 (stereo not given) | 12.8 µM (active) | 
C[C@H]1[C@H](NC(=O)/C(=N/OC(C)(C)C(=O)O)c2csc(N)n2)C(=O)N1S(=O)(=O)O (stereo in doubt) | inactive | 
COC(=O)CCS | inactive | 
COc1ccc2nc(S(=O)Cc3ncc(C)c(OC)c3C)[nH]c2c1 (stereo not given) | inactive | 
CCCCCC(CO)CCC (stereo not given) | inactive | 
Cc1[nH]c(C)c(Cl)c(=O)c1Cl |  | -3.57% [at 19 µM]
OCCCS | inactive | 
O=C(NCC(O)CO)c1c(I)c(C(=O)NCC(O)CO)c(I)c(N(CCO)C(=O)CO)c1I (stereo not given) | inactive | 
C[C@@H](N)C(=O)O | inactive | 
C[C@]12C(=O)OC(=O)[C@H]1[C@H]1C=C[C@@H]2C1 | inactive | 
CC[C@@]1(c2ccccc2)NC(=O)N(C)C1=O | inactive | 
CN(C)C(C)(C)CO | inactive | 
C=C[C@](C)(O)CC[C@@H]1[C@@]2(C)CCCC(C)(C)[C@@H]2CC[C@@]1(C)O | inactive | 
C=C(C)C(=O)OCCCCCCCCCCCCCCCCCC |  | -1.1% [at 19 µM]
CCCCNC1CC(C)(C)NC(C)(C)C1 | inactive | 
O=S(c1cc(Cl)cc(Cl)c1O)c1cc(Cl)cc(Cl)c1O | inactive | 
O/N=C/C=N/O | inactive | 
O=C1NCCN1 | inactive | 
CC(C)(C)CCCCCCOC(=O)c1ccccc1C(=O)OCCCCCCC(C)(C)C | inactive | 
O=[N+]([O-])c1cccc(Cl)c1Cl | inactive | 

Structure (SMILES) | Potency | activation
C=CC(C)(CCC=C(C)C)OC(=O)/C=C/c1ccccc1 (stereo not given) | inactive | 
CC(CN)CC(C)(C)CCN (stereo not given) | inactive | 
CCCCNCCCC | inactive | 
C=C(C)CS(=O)(=O)O | inactive | 
O=CN(CCO)CCO | inactive | 
NCCc1cnc[nH]1 | inactive | 
CCCC(=O)OCCC(C)CCC=C(C)C (stereo not given) | inactive | 
Cc1ccc2c(Br)cc(Br)c(O)c2n1 | inactive | 
CC(=O)OCC(=O)[C@H]1CC[C@H]2[C@@H]3CCC4=CC(=O)CC[C@]4(C)[C@H]3CC[C@]12C | inactive | 
CCCCC/C=C\C=C\C(=O)OCC | inactive | 
CC(=O)Oc1cccc(C)c1 | inactive | 
CCCCC(CC)CNCC(CC)CCCC (stereo not given) | inactive | 
Cc1ccccc1OCC(=O)O | inactive | 
COc1ccc(S(=O)(=O)Nc2nnc(CC(C)C)s2)cc1 | inactive | 
c1ccc(Cc2ccccc2)cc1 | inactive | 
C=C(C)C(=O)OCCCCCCCCCC | inactive | 
Cc1c2ccccc2c(C)c2c1ccc1ccccc12 | inactive | 
CCCCCCCC/C=C\CCCCCCCC(=O)OC(CO)CO | inactive | 
FC(F)(Cl)C(F)(Cl)Cl | inactive | 
BrCCOc1ccccc1 | inactive | 
